What was measured:
Conditions in all cases: concentration: 1 μM, replicates: in singlicate; n = 1
MST1 = tested on: T1, MST1
T1 construct: gene STK4

MST2 = tested on: T2, MST2
T2 construct: gene STK3

MST3 = tested on: T3, MST3
T3 construct: gene STK24

MST4 = tested on: MST4
MTOR = tested on: MTOR
MUSK = tested on: MUSK
MYLK2 = tested on: MYLK2
MYLK4 = tested on: MYLK4
MYLK = tested on: MYLK
MYO3A = tested on: MYO3A
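Also: KINOMEscan kinase panel screen.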

Compound | %Inh (MST1) | %Inh (MST2) | %Inh (MST3) | %Inh (MST4) | %Inh (MTOR) | %Inh (MUSK) | %Inh (MYLK2) | %Inh (MYLK4) | %Inh (MYLK) | %Inh (MYO3A)
Cl.Nc1ncnc2occ(-c3ccc(NC(=O)Nc4cc(C(F)(F)F)ccc4F)cc3)c12 [SB-707548] | 50% | 26% | 52% | 8% | 16% | 100% | 37% | 26% | 21% | 96.6%
Cc1cn2c(=O)cc(N3CCOCC3)nc2n1Cc1cccc(Cl)c1Cl [GSK2334006] | 14% | 0% | 0% | 0% | 37% | 27% | 32% | 9% | 8% | 0%
Cc1nnc(-c2ccc(C)c(-c3ccc(C(=O)Nc4ccc(NS(C)(=O)=O)cc4)cc3)c2)o1 [GW702865] | 6% | 0% | 0% | 0% | 28% | 0% | 0% | 8% | 3% | 23%
C[C@@H](Oc1cc(-n2cnc3ccc(NC(=O)NC(C)(C)C)cc32)sc1C(N)=O)c1ccccc1Cl [GSK346294] | 12% | 0% | 13% | 0% | 31% | 6% | 0% | 1% | 23% | 35%
Cc1nnc(-c2ccc3occ(-c4ccc(C(C)O)cc4)c3c2)o1 (stereo not shown) | 0% | 0% | 0% | 0% | 0% | 4% | 14% | 4% | 26% | 0%
CN1c2ccc(CNc3ccc(F)cc3)cc2-c2c(cnn2C)S1(=O)=O | 0% | 0% | 0% | 0% | 24% | 0% | 0% | 0% | 4% | 0%
NS(=O)(=O)c1cccc(-c2ccc3nccc(-c4cccc(S(N)(=O)=O)c4)c3c2)c1 [GW867253] | 11% | 0% | 5% | 0% | 32% | 10% | 0% | 2% | 0% | 0%
O=c1cc(N2CCOCC2)nc2n(Cc3cccc4ccccc34)ccn12 [GSK2333389] | 0% | 9% | 0% | 0% | 0% | 0% | 0% | 0% | 0% | 0%
Nc1nccc(-c2c(-c3ccc(F)cc3)ncn2C2CCN(CC(F)(F)F)CC2)n1 [SB-236560] | 96.9% | 0% | 0% | 0% | 0% | 22% | 0% | 0% | 1% | 0%
O=C(NCCNc1ccnc(Nc2ccc(F)cc2)n1)c1cc2ccccc2s1 [GSK1379874] | 0% | 0% | 0% | 0% | 8% | 0% | 0% | 0% | 15% | 0%
Cc1cccc(-c2nc(Nc3ccc4ncsc4c3)c3ccccc3n2)n1 [GW867588] | 18% | 0% | 0% | 16% | 0% | 0% | 0% | 0% | 0% | 0%
Cc1nnc(-c2ccc3ncc(-c4ccc(S(C)=O)cc4)n3c2)o1 (stereo not shown) | 0% | 0% | 14% | 0% | 29% | 0% | 8% | 5% | 18% | 0%
COc1ccc(Nc2ncc(C#N)c(Nc3ccccc3C(N)=O)n2)cc1N1CCN(C)CC1.Cl [GSK1558669] | 98.3% | 51% | 95.5% | 99.4% | 0% | 80% | 98.2% | 98.2% | 99.4% | 76%
COc1cc2ncn(-c3cc(OCc4sccc4Cl)c(C(N)=O)s3)c2cc1OC [GSK448459] | 21% | 68% | 0% | 0% | 11% | 7% | 31% | 72% | 37% | 12%
COc1ccc(Nc2nccc(N3CCC(NC(=O)Nc4cccc(C(C)=O)c4)C3)n2)cc1 (stereo not shown) [GSK1379731] | 4% | 0% | 0% | 0% | 16% | 3% | 0% | 0% | 0% | 0%
COc1ccc(CNC(=O)NC2CCN(c3ccnc(Nc4ccc(OC)cc4)n3)C2)cc1 (stereo not shown) [GSK1379727] | 0% | 0% | 0% | 0% | 13% | 7% | 8% | 0% | 22% | 18%
